Laboratory results from PubChem BioAssay (EPA / NIEHS).
Calls of active or inactive are those of the source. The calls were made as follows: active = hit-call score of the fitted dose curve at least 0.9, where 1 is the maximum; inactive = score below 0.9.

Assays:
[1] = ATG_CRE_CIS: Attagene CIS-FACTORIAL HepG2 Assay for human cAMP Responsive Element (CRE) binding protein 3 (AID 2282926); settings: HepG2 CRE cis-reporter, Attagene multiplexed mRNA; actives raise or lower the signal
Procedure, shortened: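 Liver-derived HepG2, transfected with a CRE-containing reporter panel, exposed 24 h; transcript levels sized and quantified by capillary electrophoresis of labelled amplicons; signal changes either way referenced to vehicle.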

[2] = biological target: CCAAT/enhancer-binding protein beta (Homo sapiens) (UniProt P17676); assay: ATG_C_EBP_CIS: Attagene CIS-FACTORIAL HepG2 Assay for human CCAAT/Enhancer Binding Protein (C/EBP) beta (AID 2282927); settings: HepG2 Attagene cis-factorial transcription factor reporter; actives raise or lower the signal
Chain of CCAAT/enhancer-binding protein beta (Homo sapiens) (P17676 whole entry, looked up): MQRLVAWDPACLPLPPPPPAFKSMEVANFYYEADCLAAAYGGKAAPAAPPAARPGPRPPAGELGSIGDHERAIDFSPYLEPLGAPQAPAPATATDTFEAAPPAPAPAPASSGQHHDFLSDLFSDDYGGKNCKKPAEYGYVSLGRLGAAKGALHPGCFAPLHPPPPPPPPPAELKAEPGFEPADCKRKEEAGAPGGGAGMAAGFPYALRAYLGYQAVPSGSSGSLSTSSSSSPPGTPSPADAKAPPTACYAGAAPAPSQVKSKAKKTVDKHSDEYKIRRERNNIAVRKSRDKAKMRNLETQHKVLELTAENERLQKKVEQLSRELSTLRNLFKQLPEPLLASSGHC
Procedure, shortened: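 Endogenous transcription factor activity in human liver HepG2 cells is inferred from induction of a CEBPB-linked reporter mRNA. Exposure lasts 24 h; activity is fitted in both directions relative to DMSO.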

[3] = ATG_CMV_CIS: Attagene CIS-FACTORIAL HepG2 Assay for human CMV (Internal Marker) (AID 2282928); settings: HepG2 CMV promoter reporter, transcription factor profiling; actives raise or lower the signal;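 also: endpoint acts as a background internal control marker rather than a target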
Procedure, shortened: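 Readout: fluorescent reporter cDNA fragments separated by capillary electrophoresis after RT-PCR and HpaI cut. Cells: HepG2 carrying transfected cis-promoter reporter constructs, dosed 24 h. Endpoint serves as background internal-marker control, fit bidirectionally versus DMSO.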

[4] = ATG_DR4_LXR_CIS: Attagene CIS-FACTORIAL HepG2 Assay for human Liver X Receptor (LXR), DR4 submotif (AID 2282929); settings: HepG2 Attagene DR4 cis-reporter, mRNA transcription; actives raise or lower the signal
Procedure, shortened: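 DR4 cis-reporter in HepG2, 24 h exposure. Detection: RT-PCR, 6-FAM labelling, CE fragment analysis. Endpoint fitted bidirectionally, DMSO = baseline.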

[5] = biological target: Aryl hydrocarbon receptor (Homo sapiens) (UniProt P35869); assay: ATG_Ahr_CIS: Attagene CIS-FACTORIAL HepG2 Assay for human Aryl Hydrocarbon Receptor (Ahr) (AID 2282930); settings: HepG2 AhR cis-factorial reporter transcription; actives raise or lower the signal
Chain of Aryl hydrocarbon receptor (Homo sapiens) (P35869 whole entry, looked up): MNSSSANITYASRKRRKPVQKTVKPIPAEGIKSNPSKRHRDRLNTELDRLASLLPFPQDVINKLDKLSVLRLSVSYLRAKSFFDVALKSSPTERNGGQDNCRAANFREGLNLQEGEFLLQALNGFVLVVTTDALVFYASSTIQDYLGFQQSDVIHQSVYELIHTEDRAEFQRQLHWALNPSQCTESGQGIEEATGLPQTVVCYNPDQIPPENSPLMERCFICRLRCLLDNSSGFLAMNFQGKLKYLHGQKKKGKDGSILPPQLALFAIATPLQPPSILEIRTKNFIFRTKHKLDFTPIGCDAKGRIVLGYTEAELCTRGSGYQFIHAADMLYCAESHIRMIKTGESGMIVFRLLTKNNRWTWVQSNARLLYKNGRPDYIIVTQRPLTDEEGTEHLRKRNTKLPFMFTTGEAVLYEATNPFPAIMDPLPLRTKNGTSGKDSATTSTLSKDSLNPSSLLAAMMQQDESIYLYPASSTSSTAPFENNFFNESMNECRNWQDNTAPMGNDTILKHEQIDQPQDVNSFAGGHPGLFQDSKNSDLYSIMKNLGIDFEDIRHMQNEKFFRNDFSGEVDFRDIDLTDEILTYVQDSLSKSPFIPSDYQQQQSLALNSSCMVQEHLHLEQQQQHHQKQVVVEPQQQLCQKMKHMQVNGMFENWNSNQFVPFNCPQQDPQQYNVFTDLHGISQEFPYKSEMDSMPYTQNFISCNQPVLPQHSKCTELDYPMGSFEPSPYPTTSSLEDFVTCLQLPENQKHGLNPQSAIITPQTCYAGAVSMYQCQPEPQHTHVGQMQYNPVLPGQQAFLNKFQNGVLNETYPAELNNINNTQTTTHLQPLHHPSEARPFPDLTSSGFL
Procedure, shortened: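 Transient MRTU transfection of HepG2 → 24 h compound exposure → total RNA, oligo(dT) RT → PCR, 6-FAM extension, HpaI cut → CE fluorescence. DMSO = baseline; bidirectional curve fit.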

[6] = ATG_AP_1_CIS: Attagene CIS-FACTORIAL HepG2 Assay for human Activator Protein 1 (AP-1) (AID 2282931); settings: HepG2 Attagene cis-factorial AP-1 reporter mRNA; actives raise or lower the signal
Procedure, shortened: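 Cis-regulated reporter units transiently expressed in HepG2 report endogenous transcription-factor activity. Signal: reporter mRNA at 24 h, via RT-PCR and fluorescent capillary electrophoresis. Endpoint derived by bidirectional fitting, DMSO as negative control.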

[7] = ATG_AP_2_CIS: Attagene CIS-FACTORIAL HepG2 Assay for human Activator Protein 2 (AP-2) (AID 2282932); settings: HepG2 AP-2 cis-reporter, Attagene transcription factor profiling; actives raise or lower the signal
Procedure, shortened: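 Transiently transfected HepG2 cells are exposed to chemical for 24 h. Reporter transcripts are then measured as fluorescence following RT-PCR and capillary separation, and gain- or loss-of-signal is fitted relative to DMSO.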

[8] = ATG_BRE_CIS: Attagene CIS-FACTORIAL HepG2 Assay for human Bone Morphogenetic Protein (BMP) Response Element (BRE) (AID 2282933); settings: HepG2 BMP response element reporter, Attagene transcription factor profiling; actives raise or lower the signal
Procedure, shortened: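 Transient MRTU transfection of human HepG2 liver cells; 24 h compound treatment; total RNA isolated, reverse-transcribed, PCR-amplified, 6-FAM labelled, HpaI-cut, capillary electrophoresis. DMSO = negative control/baseline, bidirectional fit.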

[9] = biological target: Transcription factor E2F1 (Homo sapiens) (UniProt Q01094); assay: ATG_E2F_CIS: Attagene CIS-FACTORIAL HepG2 Assay for human E2F Transcription Factor 1 (AID 2282935); settings: HepG2 Attagene cis-reporter, E2F reporter RNA transcripts; actives raise or lower the signal
Chain of Transcription factor E2F1 (Homo sapiens) (Q01094 whole entry, looked up): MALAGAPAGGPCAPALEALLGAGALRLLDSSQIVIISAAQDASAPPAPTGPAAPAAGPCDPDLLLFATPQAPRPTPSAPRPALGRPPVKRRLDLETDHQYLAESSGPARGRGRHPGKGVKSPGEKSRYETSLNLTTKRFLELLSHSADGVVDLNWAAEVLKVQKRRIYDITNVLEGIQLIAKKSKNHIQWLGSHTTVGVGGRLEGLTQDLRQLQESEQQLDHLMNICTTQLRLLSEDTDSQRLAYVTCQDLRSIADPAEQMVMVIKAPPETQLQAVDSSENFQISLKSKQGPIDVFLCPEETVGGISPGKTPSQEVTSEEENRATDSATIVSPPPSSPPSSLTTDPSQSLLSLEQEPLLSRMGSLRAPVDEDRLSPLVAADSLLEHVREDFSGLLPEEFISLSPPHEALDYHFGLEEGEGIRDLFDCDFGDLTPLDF
Procedure, shortened: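 Fluorescent RT-PCR products, digested with HpaI for 2 h at 37 C, are separated by capillary electrophoresis. Source RNA comes from transfected HepG2 cultures treated for 24 h.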

[10] = ATG_E_Box_CIS: Attagene CIS-FACTORIAL HepG2 Assay for human Enhancer Box (E-box) (AID 2282936); settings: HepG2 E-box cis-reporter transcription, actives raise or lower the signal
Procedure, shortened: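 Fluorescent reporter fragments separated by capillary electrophoresis gave the signal; mRNA came from HepG2 cells transfected with cis-element reporters and treated 24 h. Curves fitted bidirectionally relative to DMSO controls.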

[11] = ATG_M_61_CIS: Attagene CIS-FACTORIAL HepG2 Assay for M61 Transcription Factor (Internal Marker) (AID 2282937); settings: HepG2 Attagene CIS-FACTORIAL M61 internal marker reporter; actives raise or lower the signal
Procedure, shortened: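 Background-control endpoint: HepG2 cells with cis-regulated reporter constructs, 24 h exposure, reporter mRNA detected via fluorescent primer extension and capillary electrophoresis; values from bidirectional fitting with DMSO baseline.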

[12] = ATG_EGR_CIS: Attagene CIS-FACTORIAL HepG2 Assay for human Early Growth Response 1 (EGR1) (AID 2282938); settings: HepG2 Attagene CIS-FACTORIAL EGR reporter mRNA; actives raise or lower the signal
Procedure, shortened: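 Endpoint derived by bidirectional fitting versus DMSO vehicle. Method: cis-promoter reporter units transfected into HepG2, 24 h dosing, RNA isolation, RT-PCR with 6-FAM primer extension and HpaI digestion, then capillary electrophoresis fluorescence detection.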

[13] = ATG_M_19_CIS: Attagene CIS-FACTORIAL HepG2 Assay for M19 Transcription Factor (Internal Marker) (AID 2282939); settings: HepG2 Attagene CIS-FACTORIAL M19 internal marker reporter; actives raise or lower the signal
Procedure, shortened: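 Transfect HepG2 with MRTU reporter library → dose chemical, 24 h → isolate total RNA, reverse-transcribe with oligo(dT) → PCR, 6-FAM label, HpaI cut (2 h, 37 C) → capillary electrophoresis. Bidirectional fit vs DMSO.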

[14] = ATG_ERE_CIS: Attagene CIS-FACTORIAL HepG2 Assay for Estrogen Response Element (ERE) (AID 2282940); settings: HepG2 ERE cis-reporter, Attagene RNA transcript; actives raise or lower the signal
Procedure, shortened: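 Transient MRTU transfection of human HepG2; cis-element promoters; 24 h dosing; total RNA → RT (oligo dT) → PCR → 6-FAM primer extension → HpaI digest → CE fluorescence. Bidirectional fit, DMSO baseline.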

[15] = ATG_Ets_CIS: Attagene CIS-FACTORIAL HepG2 Assay for human Erythroblast Transformation Specific (ETS) (AID 2282941); settings: HepG2 ETS cis-reporter transcription, actives raise or lower the signal
Procedure, shortened: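 RT-PCR/capillary electrophoresis fluorescence read-out of reporter mRNA; HepG2 transient multi-reporter transfection; 24 h compound exposure; gain or loss of signal fitted bidirectionally relative to DMSO.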

[16] = ATG_GATA_CIS: Attagene CIS-FACTORIAL HepG2 Assay for human GATA Binding Protein (AID 2282944); settings: HepG2 GATA cis-element reporter, Attagene multiplex mRNA; actives raise or lower the signal
Procedure, shortened: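 Transient MRTU transfection, HepG2, 24 h compound exposure. Total RNA → oligo(dT) RT → PCR → 6-FAM primer extension → HpaI cut → CE. Bidirectional fit vs DMSO.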

[17] = ATG_FoxO_CIS: Attagene CIS-FACTORIAL HepG2 Assay for human Forkhead box O (FoxO) (AID 2282943); settings: HepG2 Attagene cis-reporter, FoxO element, mRNA; actives raise or lower the signal
Procedure, shortened: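 HepG2, transient MRTU transfection (cis element, endogenous TFs). Dose 24 h. TriZol RNA → oligo(dT) RT → PCR → 6-FAM primer extension → HpaI cut → CE. Gain/loss vs DMSO.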

[18] = biological target: Retinoic acid receptor alpha (Homo sapiens) (UniProt P10276); assay: ATG_DR5_RAR_CIS: Attagene CIS-FACTORIAL HepG2 Assay for human Retinoic Acid Receptor Alpha (RARE), DR5 submotif (AID 2282934); settings: HepG2 Attagene cis-factorial RARE DR5 reporter, mRNA; actives raise or lower the signal
Chain of Retinoic acid receptor alpha (Homo sapiens) (P10276 whole entry, looked up): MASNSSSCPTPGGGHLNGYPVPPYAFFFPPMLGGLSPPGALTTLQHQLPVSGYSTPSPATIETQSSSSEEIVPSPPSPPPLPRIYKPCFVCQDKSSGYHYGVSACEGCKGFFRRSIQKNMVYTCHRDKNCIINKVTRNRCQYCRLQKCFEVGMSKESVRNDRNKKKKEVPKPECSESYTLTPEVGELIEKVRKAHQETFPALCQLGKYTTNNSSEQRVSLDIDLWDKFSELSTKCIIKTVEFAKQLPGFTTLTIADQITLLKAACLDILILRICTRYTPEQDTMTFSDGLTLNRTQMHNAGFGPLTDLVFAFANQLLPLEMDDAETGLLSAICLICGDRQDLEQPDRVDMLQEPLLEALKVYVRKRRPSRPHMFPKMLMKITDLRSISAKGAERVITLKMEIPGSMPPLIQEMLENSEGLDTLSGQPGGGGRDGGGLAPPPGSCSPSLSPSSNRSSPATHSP
Procedure, shortened: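 Transient MRTU transfection of HepG2; 24 h compound treatment; TriZol RNA, oligo(dT) RT, PCR, FAM labelling, capillary electrophoresis. Bidirectional fit vs DMSO. Endogenous TF activity at DR5 RARE.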

[19] = biological target: Hepatocyte nuclear factor 3-beta (Homo sapiens) (UniProt Q9Y261); assay: ATG_FoxA2_CIS: Attagene CIS-FACTORIAL HepG2 Assay for human Forkhead box A2 (FOXA2) (AID 2282942); settings: HepG2 cis-reporter transcription factor activity, 24 h; actives raise or lower the signal
Chain of Hepatocyte nuclear factor 3-beta (Homo sapiens) (Q9Y261 whole entry, looked up): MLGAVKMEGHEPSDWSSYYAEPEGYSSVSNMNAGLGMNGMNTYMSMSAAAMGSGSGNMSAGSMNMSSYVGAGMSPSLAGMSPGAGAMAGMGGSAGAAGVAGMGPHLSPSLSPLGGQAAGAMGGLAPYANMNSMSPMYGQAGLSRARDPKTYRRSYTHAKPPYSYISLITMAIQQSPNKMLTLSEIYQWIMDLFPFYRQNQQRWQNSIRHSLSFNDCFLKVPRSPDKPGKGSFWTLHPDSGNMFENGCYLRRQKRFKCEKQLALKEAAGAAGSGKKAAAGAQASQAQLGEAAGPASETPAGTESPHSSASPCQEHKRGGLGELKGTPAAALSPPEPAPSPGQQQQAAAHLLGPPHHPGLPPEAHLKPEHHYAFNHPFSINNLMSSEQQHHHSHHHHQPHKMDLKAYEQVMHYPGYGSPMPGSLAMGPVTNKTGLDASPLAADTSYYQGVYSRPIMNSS
Procedure, shortened: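 Measured: reporter mRNA induction or loss in HepG2 transiently carrying multiple cis-regulated reporter units, 24 h after dosing. Quantified by RT-PCR plus capillary electrophoresis, normalised to DMSO.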

Measured: AC50

c1ccc(C(O[C@@H]2CCCN(CCc3ccc4c(c3)OCO4)C2)c2ccccc2)cc1
inactive: [1] | [2] | [7] | [9] | [10] | [11] | [13] | [15] | [16]
active: [3] 50.8 µM | [4] 47.4 µM | [5] 18.1 µM | [6] 52.1 µM | [8] 33 µM | [12] 33 µM | [14] 13.8 µM

c1ccc2ncccc2c1
inactive: [1] | [2] | [3] | [4] | [6] | [7] | [8] | [9] | [10] | [11] | [12] | [13] | [14] | [15] | [17] | [16]
active: [5] 41.9 µM

CCCCCCCC1CCC(=O)O1 (stereo not drawn)
inactive: [2] | [3] | [4] | [5] | [7] | [8] | [18] | [9] | [10] | [11] | [12] | [13] | [14] | [15] | [19] | [16]

O=S1(=O)CCCO1
inactive: [1] | [2] | [3] | [4] | [5] | [6] | [7] | [8] | [9] | [10] | [11] | [12] | [13] | [14] | [15] | [19] | [16]

CCCCCCCC/C=C\CCCCCCCC(=O)OC[C@@H](O)[C@H]1OC[C@H](O)[C@H]1O
inactive: [1] | [2] | [3] | [4] | [6] | [7] | [8] | [18] | [9] | [10] | [11] | [12] | [13] | [14] | [15] | [19] | [17] | [16]

NNC(=O)c1ccncc1
inactive: [1] | [2] | [3] | [4] | [5] | [6] | [7] | [8] | [9] | [10] | [11] | [12] | [13] | [15] | [17] | [16]
active: [14] 26.6 µM

CCn1nc(C)c2c1C(=O)NCC(c1ccc(O)cc1)=N2
inactive: [1] | [2] | [3] | [4] | [5] | [6] | [7] | [8] | [9] | [10] | [11] | [12] | [13] | [14] | [15] | [19] | [16]
